Assay outcomes (PubChem BioAssay)
In the library only some 19% were active in any assay of this set; here they are far more common.
HepG2 tox: kills HepG2 cells in TGF-b inhibitor counter-screen. HepG2 CAGA-GFP viability, ATP luminescence, 18 h. hit rate 0.76% among 410,000. AID 588856. Potency, µM (top dose mostly 46.1 µM), for the others: top-dose activity change, negative = cytotoxicity, usual class: cytotoxic; also: potency is read from the fitted curve at half-maximal effect
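CellTiter-Glo luminescence gave cytotoxicity after 18 hours at 37 degrees C. The cells were HepG2 CAGA-GFP in 1% FBS DMEM, stimulated with 500 pg/mL TGF-beta after compound addition. %Activity was normalised to no-cell wells (complete cell-killing) and DMSO (no toxicity), and curves were fitted and classified.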
TGFb inhibitor: blocks TGF-b signaling | HepG2 CAGA-GFP TGF-b/SMAD3 reporter, GFP fluorescence, 18 h; TGF-beta stimulated, 500 pg/mL final | Potency, µM (highest dose often 46.1 µM), for inactives: at the top dose activity, negative = inhibition, most hits filed as inhibitors | hit rate 1.2% among 410,000; also: potency is read from the fitted curve at half-maximal effect; % is scaled to controls: 0 for no effect and ±100 for the full control effect; nearly all actives have a fitted effect of over 65% in size
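Using HEPG2 CAGA-GFP reporter cells at 1000 cells/well, we pinned test compounds, stimulated with recombinant TGF-beta (500 pg/mL final) and measured total well GFP after 18 h.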
IL1B secr inh: blocks inflammasome-driven IL-1 beta release. THP-1 LPS/ATP IL-1B secretion, AlphaLISA, 16 h; active compounds read low. hit rate 4.7% among 360,000. activity change, % at 57.5 µM; in the data active = activity change below about -50%; inconclusive = mostly about -30% to -49%; also: % is scaled to controls: 0 for no effect and ±100 for the full control effect
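Secreted IL-1B measured by AlphaLISA bead assay after 16 h compound exposure of THP-1 cells; compounds (final up to 57.5 uM) added 1 h before LPS (250 ng/mL) and ATP (1.25 mM) stimulation; lower signal means less secretion.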
DT40 TDP1 no CPT: qHTS for Inhibitors of human tyrosyl-DNA phosphodiesterase 1 (TDP1): qHTS in cells in absence of CPT. hit rate 15% among 420,000. Potency, µM (titrated, usually from 46.2 µM), without a hit: at the highest dose activity change, negative = growth inhibition, most hits filed as inhibitors. DT40 Tdp1-/- hTDP1 cells, no CPT, ATP luminescence, 48 h. AID 686978, 2013; also: potency is read from the fitted curve at half-maximal effect; % is scaled to controls: 0 for no effect and ±100 for the full control effect; nearly all actives have a fitted effect of over 55% in size
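Chicken DT40 Tdp1-/- cells stably complemented with human TDP1 were seeded at 400 cells/well with DMSO in place of 20 nM camptothecin. After compound pinning, cells grew at least 48 hr at 37 °C; viability read by CellTiter-Glo luminescence.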
DT40 TDP1 CPT: DT40-hTDP1 cell growth loss with CPT; chicken DT40 Tdp1-/-;hTDP1 cells + 20 nM CPT, ATP luminescence, 48 h; Potency, µM (highest dose often 46.2 µM), for the others: at the highest dose activity change, negative = growth inhibition, hits mostly inhibitors; hit rate 12% among 420,000; AID 686979; also: potency is read from the fitted curve at half-maximal effect; % is scaled to controls: 0 for no effect and ±100 for the full control effect; nearly all actives have a fitted effect of over 55% in size
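Chicken DT40 Tdp1-/- cells stably complemented with human TDP1 were seeded at 400 cells/well in medium containing 20 nM camptothecin, exposed to pin-transferred compounds, and grown at 37 °C for at least 48 hr. Viability was read as ATP luminescence.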
TDP1 inh: TDP1 (human) enzyme inhibition; Q9NUW8; recombinant TDP1, AlphaScreen DNA substrate cleavage; Potency, µM (top dose mostly 130 µM), for inactives: at the top dose activity change, negative = inhibition, hits mostly inhibitors; hit rate 0.28% among 350,000; AID 485290; also: potency is read from the fitted curve at half-maximal effect; % is scaled to controls: 0 for no effect and ±100 for the full control effect; nearly all actives have a fitted effect of over 40% in size
Target sequence (Q9NUW8 whole entry, looked up): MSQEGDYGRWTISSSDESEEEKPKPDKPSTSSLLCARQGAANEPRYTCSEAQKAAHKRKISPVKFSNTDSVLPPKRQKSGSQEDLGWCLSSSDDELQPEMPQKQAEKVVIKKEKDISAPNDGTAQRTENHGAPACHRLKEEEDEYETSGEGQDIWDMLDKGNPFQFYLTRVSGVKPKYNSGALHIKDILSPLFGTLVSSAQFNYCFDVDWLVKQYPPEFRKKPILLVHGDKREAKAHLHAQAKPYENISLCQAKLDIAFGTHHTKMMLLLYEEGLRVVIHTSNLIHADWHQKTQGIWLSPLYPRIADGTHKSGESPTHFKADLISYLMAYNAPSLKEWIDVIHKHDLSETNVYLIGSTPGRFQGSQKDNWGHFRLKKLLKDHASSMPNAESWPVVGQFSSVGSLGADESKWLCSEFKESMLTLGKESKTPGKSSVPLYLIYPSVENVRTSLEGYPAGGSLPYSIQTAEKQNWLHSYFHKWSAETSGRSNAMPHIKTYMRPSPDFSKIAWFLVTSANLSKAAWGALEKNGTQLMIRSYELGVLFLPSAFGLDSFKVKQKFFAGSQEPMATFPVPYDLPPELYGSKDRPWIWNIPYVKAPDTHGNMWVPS
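AlphaScreen read-out: signal falls as enzyme removes the 3' tyrosine-FITC from a 5'-biotinylated DNA oligo (15 nM, 5 min, RT). Enzyme was E. coli-made recombinant Tdp1 at 1 nM, exposed to compound for 15 min beforehand; beads 10 ug/ml, 10 min.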
* marks the source's active call; other numbers are inactive results; ? = inconclusive; . = no result given; ! = not active in a repeat; [ ] = another dose, or the depositor's remark. Unless noted, calls follow the shape of the dose curve; as a rule, active = well fitted curve in the direction sought with a large enough effect; inconclusive = small, poorly fitted or top-dose-only effect, or another doubt; inactive = no such curve, though single readings can be large; an effect the other way counts as inactive or inconclusive.

SMILES	HepG2 tox	TGFb inhibitor	IL1B secr inh	DT40 TDP1 no CPT	DT40 TDP1 CPT	TDP1 inh
CN(CC(=O)NCc1ccccc1)CC(=O)Nc1ccc(Cl)c(C(F)(F)F)c1	-25%	?	-11	18µM*	15µM*	1%
O=C(c1ccc(COc2ccc3ccccc3c2)o1)N1N=C(C(F)F)CC1(O)C(F)F (centres undefined)	-108%	11µM*	-1	21µM*	?	3%
Cc1ccc(O)c(N=Nc2ccc(S(=O)(=O)N3CCOCC3)cc2)c1	-8%	-1%	-5	-16%	2%	4%
COc1ccc(OC)c(NC(=O)COC(=O)c2ccc(S(=O)(=O)N3CCCCC3)cc2)c1	-64%	?	-2	?	-15%	.
Cc1ccc(CN2CCN(/N=C\C(Br)=C\c3ccccc3)CC2)cc1	2%	-27%	-78*	8.2µM*	2.6µM*	6%
C[C@@H]1C[C@H]2[C@@H]3C[C@H](F)C4=CC(=O)C=C[C@]4(C)[C@@]3(F)[C@@H](O)C[C@]2(C)[C@@]1(O)C(=O)COC(=O)C(C)(C)C	-26%	-6%	0	23µM*	23µM*	5%
O=C(Nc1ccccc1C1CC1)c1cccs1	8%	0%	-10	-17%	-2%	6%
Nc1c(C(=O)Nc2ccccc2Cl)c2ccccn2c1C(=O)c1ccc(Cl)cc1	4%	0%	.	-24%	-14%	3%
C#CCN1C(=O)C(O)(CC(=O)c2cccc(OC)c2)c2ccccc21 (centres undefined)	-15%	-9%	40	4.6µM*	5.8µM*	6%
CCCN=C1N(CC)C[C@@H]2[C@@H]3C(=O)N(C)C(=O)[C@@H]3[C@](C)(C(=O)OC)N12	-4%	-35%	4	-8%	-5%	.
COc1ccc(CNc2nc(-c3ccc(N(C)C)cc3)nc3ccccc23)c(OC)c1	.	.	.	4.1µM*	4.1µM*	.
CN(c1ccccc1)S(=O)(=O)c1cccc(NC(=O)c2cccc(C#N)c2)c1	-14%	-12%	?	15µM*	?	0%
CC(C)N1CCC(N2CCN(Cc3ccc(-c4ccccc4Cl)o3)CC2CCO)CC1 (centres undefined)	-17%	7%	?	?	?	-6%
CCN(CC)c1nc2cc(C)ccc2cc1/C=C(\C#N)C(N)=O	1%	?	-58*	?	?	3%
CCN(CC)CC(O)c1ccc2ccc3ccc(O)cc3c2c1 (centres undefined)	-41%	1%	-61*	?	?	.
Cc1cc(=O)n2nc(N(C)CC(=O)NCc3ccc(Cl)cc3)sc2n1	-51%	0%	.	-5%	?	-5%
CCOC(=O)C1CCCN(C(=O)Cn2nc(C)c3c(C)n(-c4ccccc4)nc3c2=O)C1 (centres undefined)	-1%	-2%	-12	10%	6%	7%
Cn1c(=O)c2cc(NC(=O)CCc3ccc(O)cc3)ccc2n1Cc1cccc(C(F)(F)F)c1	3%	5%	0	21µM*	?	.
CN(C)c1ccc(-c2csc(C(O)(c3ccccc3)C(F)(F)F)n2)cc1 (centres undefined)	16µM*	?	-12	7.3µM*	10µM*	.
O=C(N/N=C1/C[C@@H](O)[C@@H](O)[C@@H]2[C@H]3C(=O)N(c4ccc(F)cc4F)C(=O)[C@@H]3CC[C@@H]12)OCc1ccccc1	.	.	.	.	.	7%[21 µM]
c1ccc(COc2ccc(CNCc3cccnc3)cc2)cc1	-35%	-31%	-63*	?	-17%	3%
CCN1CCN(c2ccc(S(=O)(=O)N3CCOCC3)cc2NC(=O)c2ccc(C)c(C)c2)CC1	11%	-8%	-1	?	?	.
FC(F)(F)c1cccc(-c2nnc(-c3ccccc3)c(N3CCOCC3)n2)c1	-44%	67%	-26	16µM*	18µM*	1%
Cc1ccc(OC(=O)CSc2nnc(CNC(=O)c3ccccc3)o2)cc1	-1%	-1%	.	-9%	-6%	11%
CC(=O)c1cc(NC(=O)c2ccc(C)cc2)c(=O)oc1C	-17%	?	-106*	?	23µM*	1%
SMILES	HepG2 tox	TGFb inhibitor	IL1B secr inh	DT40 TDP1 no CPT	DT40 TDP1 CPT	TDP1 inh
COc1ccc(NC(=O)C(C)Sc2nnc3c4c(nc(-c5ccc(OC)cc5)n23)CC(C)(C)OC4)cc1 (centres undefined)	-12%	18%	-1	15µM*	21µM*	0%
CCOC(=O)C1CCN(C(=O)COc2ccc(N(C)S(=O)(=O)c3ccc(C)cc3)cc2)CC1	49%	0%	-2	?	3%	-3%
CC(C)C[C@H]1CN([C@@H](CC(C)C)CN2CCCC2CN2C(=S)NC[C@@H]2Cc2ccccc2)C(=S)N1CC1CCCCC1 (some centres undefined)	.	.	-7	?	16µM*	.
CCC1=Nc2cc(C(=O)NCc3ccco3)ccc2Sc2ccccc21	-15%	-28%	73	4.6µM*	3.3µM*	1%
O=c1[nH]c2cc3c(cc2cc1C(c1nnnn1CC1CCCO1)N1CCCCCC1)OCCO3 (centres undefined)	4%	2%	-4	15µM*	?	3%
CCc1cccc(C)c1NC(=O)Cn1ncc2c3ccccc3n(Cc3ccccc3)c2c1=O	-3%	5%	.	8.2µM*	10µM*	-8%
COc1cc2ncnc(Nc3ccc(Cl)cc3F)c2cc1OC	.	.	.	.	.	9%
Cc1cc(N2CCN(c3ccccc3)CC2)n2cnnc2n1	-49%	-21%	.	?	?	5%
CCOc1ccc(NC(=O)NC(C)c2c(-n3cccc3)sc3c2CCN(CC)C3)cc1 (centres undefined)	-14%	?	.	18µM*	21µM*	1%
O=C(C1CCN(S(=O)(=O)c2cccc3cccnc23)CC1)N1CCCC1	-17%	-12%	-4	-6%	-7%	1%
CC(=O)N1CCCC1c1nc2ccccc2n1Cc1cccc(C)c1 (centres undefined)	0%	-11%	.	?	-7%	11%
CCOc1ccc(/C=c2\sc3nc(-c4ccco4)nn3c2=O)cc1OCC	-2%	9%	18	-27%	-30%	-1%
COc1cc(C(=O)NCCN2C(=O)S/C(=C\c3cccs3)C2=O)cc(OC)c1OC	4%	?	-5	16µM*	?	0%
O=C1c2ccccc2C(Nc2cccnc2)N1Cc1ccccc1 (centres undefined)	-14%	-13%	0	-20%	-13%	-1%
C=CCOC(=O)N[C@H](/C(C(=O)OC)=C(\C)NCc1ccccc1)c1cccc(OC)c1	.	.	.	.	.	6%
